Screens: PubChem BioAssay, National Center for Advancing Translational Sciences (NCATS)
FLuc modulator = firefly luciferase modulation, counter-screen for miR-21 project; purified FLuc, Km substrates, luminescence inhibition; Potency, µM (series often up to 57.5 µM), for the others: at the top dose activity change, negative = inhibition, most hits filed as inhibitors; hit rate 6.9% among 360,000;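 note: plate controls were vehicle for no effect and reference inhibitor for full effect; nearly all actives have a fitted effect of over 55% in size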
Target sequence (P08659 whole entry, looked up): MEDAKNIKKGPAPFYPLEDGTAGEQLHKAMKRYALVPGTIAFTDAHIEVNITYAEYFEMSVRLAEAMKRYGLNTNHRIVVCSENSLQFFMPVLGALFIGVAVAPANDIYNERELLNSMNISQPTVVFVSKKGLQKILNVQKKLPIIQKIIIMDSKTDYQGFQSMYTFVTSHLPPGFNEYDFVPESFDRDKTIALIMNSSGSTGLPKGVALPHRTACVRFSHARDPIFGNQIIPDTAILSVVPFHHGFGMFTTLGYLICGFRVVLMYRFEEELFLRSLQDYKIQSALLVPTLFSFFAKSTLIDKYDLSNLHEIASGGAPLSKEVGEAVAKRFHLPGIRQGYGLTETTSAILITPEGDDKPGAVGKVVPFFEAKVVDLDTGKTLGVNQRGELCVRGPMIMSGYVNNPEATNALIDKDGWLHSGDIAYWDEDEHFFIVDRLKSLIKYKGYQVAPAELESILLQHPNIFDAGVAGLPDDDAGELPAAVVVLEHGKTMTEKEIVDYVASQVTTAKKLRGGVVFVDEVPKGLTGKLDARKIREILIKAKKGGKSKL
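Biochemical qHTS of compounds, final roughly 60 µM downward over six points, against 10 nM purified firefly luciferase using Km concentrations of substrates (10 uM D-luciferin, 10 uM ATP) in Tris acetate pH 7.5 buffer; luminescence output.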
Rab9 prom act = activates the Rab9 promoter; Potency, µM (top dose mostly 9.22 µM), for inactives: at the top dose activation, negative = inhibition, usual class: activators; hit rate 2.8% among 320,000; Huh7 Rab9 promoter-luciferase reporter, luminescence, 24 h; AID 485297; note: % of control where 0% means no effect; nearly all actives have a fitted effect of over 60% in size
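Luminescence read-out: Huh7 cells stably expressing Rab9-luciferase, treated 24 h with compound at 37 °C, then lysed with luciferase reagent for 10 min at ambient before reading.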
NPC1 promoter act = NPC1 promoter activation. Huh7 NPC1 promoter luciferase reporter, 24 h. Potency, µM (top dose mostly 9.22 µM), without a hit: at the highest dose activation, usual class: activators. hit rate 2.4% among 320,000. AID 485313; note: % of control where 0% means no effect; nearly all actives have a fitted effect of over 60% in size
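Compounds in DMSO were transferred onto Huh7 NPC1-luciferase reporter cells pre-incubated 2 h; after 24 h at 37 °C, Amplite reagent was dispensed and luminescence recorded 10 min later.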
Luc counter = blocks Kinase-Glo luciferase, a counter-screen artifact. Q27757. Kinase-Glo luciferase, ATP luminescence, 8 min. Potency, µM (series often up to 38.3 µM), for the others: at the top dose activity change, negative = inhibition, hits mostly inhibitors. hit rate 0.28% among 200,000. AID 1379; note: % is set by controls: 0 for no effect and ±100 for the full control effect; nearly all actives have a fitted effect of over 60% in size
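Compounds were added to a substrate mix at pH 7.2 (50 mM imidazole, 10 uM ATP, within the enzyme's linear range), followed by Kinase-Glo detection reagent; luminescence was measured after 8 minutes at ambient temperature.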
SMN2 splice enh = increases expression of the SMN2 splice variant; hit rate 2.8% among 210,000; HEK293 SMN2-luciferase splicing reporter, luminescence, 30-36 h; Potency, µM (series often up to 46.1 µM), for the others: top-dose activity change, positive = activation, hits mostly activators; AID 1458; note: % of control where 0% means no effect; nearly all actives have a fitted effect of over 55% in size
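HEK293 cells carry an SMN2 minigene-luciferase reporter in which exon 7 inclusion puts luciferase in frame. Cells were seeded at 2000 cells/well, attached for 10-12 hours, then exposed to compounds for 30-36 hours at 37C before ONE-Glo luminescence.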
* hit, by the source's call; ? = inconclusive; · = no result given; [ ] = remark or other dose. Hits are enriched below; roughly 7.3% of the tested compounds scored in any of these assays. Calls come from the whole dose curve; as a rule, active = well fitted curve in the direction sought with a large enough effect; inconclusive = small, poorly fitted or top-dose-only effect, or another doubt; inactive = no such curve, though single readings can be large; an effect the other way counts as inactive or inconclusive. Potency is the fitted concentration of half-maximal effect.

SMILES	FLuc modulator	Rab9 prom act	NPC1 promoter act	Luc counter	SMN2 splice enh
O=c1c2oc3ccccc3c2n(Cc2ccccc2Cl)c(=O)n1Cc1ccc2c(c1)OCO2	-6.9%	·	·	·	·
COc1ccc(-c2cn3c(C)c(C(=O)NC(C)(C)C)sc3n2)cc1	5.36µM*	0.631µM*	2µM*	·	·
CCN(CC)S(=O)(=O)c1ccc(N=Nc2c(C)[nH]n(C(N)=S)c2=O)cc1	8.49µM*	?	?	0.8%	?
Cc1ccc(-n2cc(CNCCn3nc(C)cc3C)c(-c3ccc(F)cc3)n2)cc1	26.9µM*	-12.0%	-7.3%	-0.9%	·
Cc1cc(C)c2c(N)c(C(=O)Nc3nccs3)sc2n1	0.338µM*	1µM*	?	-9.9%	?
CCOC(=O)c1c(S(=O)(=O)N2CCCC(C(=O)Nc3cccc(CC)c3)C2)c(C)n(CC)c1C (stereo not drawn)	-12.7%	·	·	·	·
COc1cccc(O)c1O	·	·	·	-3.5%	-27.7%
O=C(O)c1ccc(OCc2ccccc2)c(Cl)c1	·	·	·	-4.1%[7.66 µM]	-5.7%[9.22 µM]
Cc1ccc(C(=O)CSc2nc3ccccc3o2)cc1	13.5µM*	?	21.9%	-2.8%	-28.8%
COc1ccc(C(=O)N2CC(=O)Nc3ccc(C)cc3C2c2ccccc2)cc1OC (stereo not drawn)	0.7%	·	·	·	20.7%
COc1cc(-c2nnn(CC(=O)NC3CCS(=O)(=O)C3)n2)ccc1OCc1ccccc1 (stereo not drawn)	12µM*	17.9%	?	0.3%	?
O=C(Nc1ccc(Cl)cc1)Nc1cccnc1	12µM*	?	25.0%	11.2%	16.0%
CN1CCN(C(=O)/C=C/c2ccc3c(c2)OCO3)CC1	-4.0%	12.7%	1.0%	-2.2%	0.8%
O=C(NC1CCCCC1)C1Cc2ccccc2CN1S(=O)(=O)c1ccc(F)cc1 (stereo not drawn)	0.4%	-3.4%	-4.6%	1.2%	-17.1%
COc1ccc(C(=O)Nc2ccc(C)cn2)c(OC)c1	0.19µM*	0.355µM*	?	?	·
COCCNC(=S)Nc1ccc(Cl)c(Cl)c1	-2.1%	-0.8%	1.6%	1.2%	?
Cc1ccc(-n2nnnc2SCn2nnc3ccccc3c2=O)cc1	13.5µM*	3.55µM*	?	-8.0%	4.9%
CC1=Nn2c(nc3sc4c(c3c2=O)CCCC4)SC1	21.3µM*	?	25.1%	-26.4%	10µM*
CC(=O)c1ccc(S(=O)(=O)Nc2cccc(-c3ccc(N4CCCCC4)nn3)c2)cc1	1.51µM*	·	·	·	·
O=c1[nH]c(=O)n([C@@H]2O[C@H](CO)[C@@H](O)[C@H]2O)cc1Br	·	·	·	1.4%	·
Cc1ccc(N2C(=O)c3ccc(N)cc3C2=O)cc1	7.57µM*	3.98µM*	3.55µM*	·	·
Fc1ccc(N/N=C/c2ccc(N3CCOCC3)cc2)c(F)c1	12µM*	2µM*	2.51µM*	-1.7%	11.2µM*
CC(C)C[C@@H](CC(=O)N[C@@H](CCC(=O)O)CC(=O)O)NC(=O)[C@@H]1CNCC[C@H]1NC(=O)C[C@H](CCCN)NC(=O)C[C@H](Cc1ccccc1)NC(=O)[C@@H]1CNCC[C@H]1N	·	·	·	1.2%	6.5%
COc1ccc(/C=C2\SC(=S)N(CCC(=O)NCCCn3ccnc3)C2=O)cc1	19µM*	-7.5%	1.2%	·	·
C/C(=N\NS(=O)(=O)c1ccc(C)c([N+](=O)[O-])c1)c1ccc2c(c1)OCO2	10.7µM*	-10.5%	2.1%	·	·
SMILES	FLuc modulator	Rab9 prom act	NPC1 promoter act	Luc counter	SMN2 splice enh
O=C1C(C=NCc2ccccn2)=C(O)c2ccccc21	12µM*	3.98µM*	2.24µM*	-5.2%	5.62µM*
CCNC(=O)CC1C(=O)N(c2ccc(F)cc2)C(=O)N1Cc1ccc(OC)c(OC)c1 (stereo not drawn)	-2.2%	·	·	·	0.6%
COc1ccc(/C=N/NC(=O)c2[nH]ncc2Br)c(OC)c1	2.39µM*	-7.7%	0.7%	-16.7%	25.1%
CC(=O)NNc1nc2ccccc2s1	3.5%	3.6%	1.2%	-2.1%	-24.0%
Cc1cc(C(=O)COC(=O)c2n[nH]c(=O)c3ccccc23)c(C)n1C(C)C	1.69µM*	?	26.7%	·	·
CCOC(=O)C1C(=O)CC(C)(O)C(C(=O)OCC)C1c1ccccc1 (stereo not drawn)	-1.0%	0.2%	-11.9%	3.0%	25.8%
C=C(C)CNC(=O)CCc1nnc(C2(c3ccc(Cl)cc3)CCC2)o1	?	?	11.1%	1.6%	·
Cc1ccc(N2C(=O)CCSC23C(=O)N(Cc2ccccc2)c2ccccc23)cc1 (stereo not drawn)	-11.5%	·	·	·	·
FC(F)(F)c1ccc2c(c1)ncc1c(-c3ccccc3)nn(-c3ccccc3)c12	-1.0%	·	·	·	-3.5%
O=C(Nc1ccccc1)Nc1ccc(-n2ccc(C(F)(F)F)n2)cc1	4.26µM*	1.78µM*	2.82µM*	·	·
CC(C)c1ccc(C(=O)Nc2ccc(-c3nc4ccccc4s3)c(Cl)c2)cc1	-10.3%	·	·	·	?
COCCNC(=O)/C(C#N)=C/c1cc(C)n(-c2ccc(C)cc2)c1C	0.953µM*	1.58µM*	1.58µM*	-7.2%	·
CCn1c(C)cc(C=C2C(=O)c3ccccc3C2=O)c1C	0.477µM*	?	?	-21.2%	?
Cc1cc2ncn(/N=C/c3ccc(-c4ccccc4)o3)c2cc1C	23.9µM*	7.6%	-1.7%	-3.5%	16.4%
COc1ccc(NC(=O)CCSc2ccc(F)cc2)cc1	15.1µM*	3.55µM*	?	·	·
Cc1ccc(S(=O)(=O)N2CCOCC2)cc1NC(=O)c1cc2c(s1)CCC2	0.7%	-4.4%	-1.6%	20.8%	-15.6%
COC(=O)c1ccc(-n2nnnc2SCC(=O)Nc2cc(OC)ccc2OC)cc1	-2.1%	3.5%	0.6%	1.8%	-10.4%
Cc1csc(NC(=O)c2ccc(C)c([N+](=O)[O-])c2)n1	1.07µM*	1.12µM*	2µM*	-28.2%	3.55µM*
CC(C)(O)c1cc(=O)sc2nc3ccccc3n12	9.53µM*	0.562µM*	3.55µM*	-7.5%	14.1µM*
CCOc1cccc(C(=O)N(Cc2ccc(N(C)C)cc2)CC2CCCO2)c1 (stereo not drawn)	-3.1%	·	·	·	-11.2%
O=C(NC1=NCCS1)c1ccncc1	1.0%	3.1%	-0.5%	0.9%	6.5%
Cc1ccc2c(c1)sc[n+]2Cc1ccccc1	5.36µM*	3.7%	25.9%	-3.0%	11.0%
c1ccn2c(SCc3ccc4c(c3)OCCO4)nnc2c1	?	3.55µM*	?	-5.4%	11.2µM*
COc1cc(C(CC(=O)NCc2ccccc2Cl)N2Cc3ccccc3C2=O)cc(OC)c1OC (stereo not drawn)	-4.4%	·	·	·	·
COc1ccccc1-c1cc(C(=O)NC(C)C)no1	13.5µM*	2.82µM*	3.16µM*	-6.4%	28.6%
CC(=O)Nc1sc(N/N=C\c2ccccc2Cl)nc1-c1cccs1	-17.8%	13.1%	3.8%	-0.5%	-20.4%
Cc1nc2nc(-c3cccs3)cn2nc1C	10.7µM*	0.501µM*	1.41µM*	?	14.1µM*
O=C(NCc1ccccc1)c1ccc(OCC2CCCO2)cc1 (stereo not drawn)	?	-1.8%	1.9%	-0.4%	2.0%
CCOc1ccc2nc(N3CCCC(C(=O)NCCc4ccc(SC)cc4)C3)sc2c1 (stereo not drawn)	-19.7%	·	·	·	20µM*
